The source of these data is PubChem BioAssay (EPA / NIEHS).

Molecules are shown by their SMILES. The source made the active and inactive calls. How the source made its calls: active means hit-call score of the fitted dose curve at least 0.9, where 1 is the maximum; inactive means score below 0.9.

This test can be described thus: CCTE_Padilla_ZF_Score.General: CCTE's 144 Hour Post-fertilization zebrafish Assay Score for General Malformation, Padilla Lab (AID 2284411). On the procedure: CCTE_Padilla_ZF_Phenotype_Score is a whole embryo, multiplexed assay using zebrafish ova exposed for 144 hours post fertilization on a 96-well plate.CCTE_Padilla_ZF_Score.General is one of one assay component(s) measured or calculated from the CCTE_Padilla_ZF_Phenotype_Score assay. It is designed to make measurements of zebrafish development as detected with brightfield microscopy of developing zebrafish embryos.Data from the assay component CCTE_Padilla_ZF_Score.General was analyzed into 1 assay endpoints. This assay endpoint, CCTE_Padilla_ZF_Score.General, was analyzed in the positive analysis fitting direction relative to DMSO as the negative control and baseline of activity. Using a type of viability reporter, gain-of-signal activity can be used to understand changes in developmentals as they relate to the whole embryo. To generalize the intended target to other relatable targets, this assay endpoint is annotated to the zebrafish development intended target family, where the subfamily is embryonic morphogenesis.
Zebrafish husbandry: Wild type adult zebrafish (Danio rerio; undefined outbred stock obtained from Aquatic Research Organisms, Hampton, NH, 03842) were housed in an AAALAC-approved animal facility at 28C with a 14:10 h light: dark cycle (lights on at 08:30 h). Adult fish (2-3 females per male; density = 15-20 adults per tank) were kept in one of several 9-liter (L) flow-through colony tanks (Aquaneering Inc., San Diego, CA). All adults in a colony tank were placed in a 2 L (static) breeding tank (Aquatic Habitats, Apopka, FL) one hour prior to light onset. Typically, adults from two to three colony tanks were mated on the same day. Two hours after light onset the adults were returned to the colony tank. All embryos were gathered from each breeder tank, pooled, and placed in a 28C water bath for 2 h, followed by two washes with 0.06% bleach (v/v) in 10% Hanks' Balanced Salt Solution (13.7 mM NaCl 0.54 mM KCl, 25 uM Na2HPO4, 130 uM CaCl2 100 um MgSO4 and 420 um NaHCO3,), hereafter referred to as Hanks' solution, for 5 min in order to remove any residual bacteria or fungi. Immediately following washing, the embryos were examined, and healthy embryos were separated from dead or unfertilized eggs and moved into fresh Hanks'. Chemical exposures: Zebrafish embryos were exposed in 96-well plates. Between 6- and 8-hours post fertilization (hpf), healthy embryos (with chorions) were transferred, one embryo per well, into 96 well (0.5 mL) microtiter plates (Cell Culture-Treated, Flat-Bottom Microplate 96 well [Corning Costar, Kennebunk, ME; Cat 09-761-145]) filled with 200 uL of Hanks' solution. A random number generator was used to assign the order in which the rows of embryos were plated in 96 well plates each week. After plating, the embryos were dosed with 0.8 uL of the chemical dosing solution then immediately sealed with AlumaSeal II (Excel Scientific Inc, Victorville, CA) to prevent volatilization of the chemicals, and then placed in a leakproof secondary container. These containers were placed in an incubator maintained on a 14:10 h light: dark cycle at 26C for rearing. On 5 dpf, live larvae were gently moved out of the plate with test chemicals and into a new 96 well mesh plate (Millipore Corp., Bedford, MA) with just the Hanks' solution. Once within the mesh well plate, the animals were rinsed with 400 uL of fresh Hanks' three times, and then the plates were covered with a non-adhesive material (Microseal A, BioRad, Hercules, CA), plate lid added, and then plate sides wrapped in Parafilm (PM992, Bermis Company, Neenah, WI), and returned to the incubator. […]
Take `NC(=S)Nc1ccccc1`: the compound was classed as inactive.

Consider `CC(=O)C(Cl)C(=O)N(C)C` (configuration not stated), for which the call was inactive.

Turning to `CC(C)CCCCCCOC(=O)c1ccccc1C(=O)OCCCCCCC(C)C`, the result was inactive.

With `Nc1cccc2ccccc12`, the call was inactive.

For the compound `Nc1ncc([N+](=O)[O-])s1`, the compound was called inactive.

For the compound `COc1cc(OC)nc(NC(=O)NS(=O)(=O)c2ncccc2C(=O)N(C)C)n1`, the call was inactive.

Regarding `CCOP(=S)(OCC)Oc1ccc(S(C)=O)cc1` (configuration not stated), the outcome was inactive.

Regarding `O=C(O)C(F)(F)C(F)(F)C(F)(F)C(F)(F)C(F)(F)C(F)(F)C(F)(F)C(F)(F)C(F)(F)C(F)(F)F`, the AC50 is 2510 nM (active).

With `CCOP(=S)(OCC)SCCS(=O)(=O)CC`, the outcome was inactive.

For `O=C(O)C(F)(F)C(F)(F)C(F)(F)C(F)(F)C(F)(F)C(F)(F)F`, the outcome was inactive.

As to `O=C(O)CCC(F)(C(F)(F)F)C(F)(F)F`, the outcome was inactive.

For the compound `BrCCBr`, the outcome was inactive.
